A selection: hits, their analogues and other compounds. The true share with any hit is near 6%.
Chronic BCR inh – inhibitors of chronic active B-cell receptor signaling; ABC-DLBCL IkBa-CBG/CBR reporter, luminescence ratio, 4 h; Potency, µM (series often up to 46.1 µM), for inactives: at the highest dose activity change, negative = inhibition, hits mostly inhibitors; 340,000 tested, 0.05% active; active = well fitted inhibition curve with a large enough effect in the signal ratio, with a control signal flat, not every such curve was filed as active; inconclusive = small, poorly fitted or top-dose-only effect, or effect the other way, or a change in a side signal; the % refers to the signal ratio;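 note: potency is the fitted concentration of half-maximal effect; plate controls were basal doxycycline-induced cells for no effect and cells given 10 µM MG132 for full effect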
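Compounds up to 46 uM were incubated four hours with TMD8 cells whose green CBG68 luciferase is fused to IkappaBalpha; red CBR luminescence normalised the signal, and concentration-effect curves were fitted to fusion, red and ratio data.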
D3 ag – activates the human D3 dopamine receptor; max activation, %; AID 652048; D3R DiscoveRx beta-arrestin cells, luminescence, 90 min; 410,000 tested, 0.58% active; P35462; in the data active = max activation above about 30%; note: 0% is about no effect
Target sequence (P35462 whole entry, looked up): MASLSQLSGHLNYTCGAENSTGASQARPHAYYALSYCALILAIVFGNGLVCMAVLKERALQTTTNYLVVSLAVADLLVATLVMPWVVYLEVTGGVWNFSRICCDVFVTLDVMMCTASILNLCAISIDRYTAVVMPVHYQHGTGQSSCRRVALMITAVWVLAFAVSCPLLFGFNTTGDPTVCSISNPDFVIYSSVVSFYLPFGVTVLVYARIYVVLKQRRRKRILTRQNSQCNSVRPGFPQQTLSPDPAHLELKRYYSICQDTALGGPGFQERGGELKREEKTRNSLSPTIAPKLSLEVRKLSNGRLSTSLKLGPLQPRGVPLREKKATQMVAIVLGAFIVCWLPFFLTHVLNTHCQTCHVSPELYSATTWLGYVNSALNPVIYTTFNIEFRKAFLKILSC
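Agonist-mode cell screen: cells plated at 1500/well and incubated overnight at 37 °C, then exposed to library compounds for 90 min at 37 °C. Detection reagent was added for 30–60 min at room temperature, and luminescence was read.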
D3 antag – antagonists of human D3 dopamine receptor. 360,000 tested, 2.5% active. max response, negative = inhibition, %. P35462. D3R cells, DiscoveRx beta-arrestin luminescence, antagonist mode; stronger effect = lower value; in the data active = max response below about -50%; inconclusive = no clear call, values can overlap the other calls; note: % is set by controls: 0 for no effect and ±100 for the full control effect
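Cells plated overnight at 1500 cells/well, then exposed to library compounds with dopamine controls for 90 minutes at 37 degrees C. DiscoveRx reagent added for 30–60 minutes at room temperature; luminescence read, quantitative HTS format.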
D1 antagonist – human D1 dopamine receptor antagonism; 360,000 tested, 3.2% active; activity change, negative = inhibition, % at 10 µM; HEK293 TREx D1 cells, calcium flux, dopamine EC80; stronger effect = lower value; in the data active = activity change below about -30%; note: % is set by controls: 0 for no effect and ±100 for the full control effect
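Compound effects on dopamine-evoked calcium signalling were measured in tetracycline-induced HEK293 Trex D1 cells. Dopamine at EC80 followed a 180 s compound pre-read, and fluorescence was tracked kinetically for 180 s more.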
D1 ag – activates the human D1 dopamine receptor; HEK293 T-REx D1 cells, calcium flux, agonist mode; AID 504660; P21728; activation, % at 2 µM; 360,000 tested, 1% active; in the data active = activation above about 30%; note: 0% is about no effect
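Tetracycline-induced HEK293 TREx D1 cells, force-coupled to calcium signalling, were dye-loaded with a no-wash calcium kit. Compound was pin-added after a 10 s baseline. Fluorescence was read kinetically at 1 cycle/s for 180 s, with calcium rises flagged as agonism.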
D1 potentiator – enhances dopamine response at the human D1 receptor; potentiation, % at 10 µM; P21728; HEK293 TREx D1 cells, calcium flux, dopamine EC20 potentiation; 360,000 tested, 0.036% active; in the data active = potentiation above about 30%; note: 0% is about no effect
An asterisk follows results filed as active; ? = inconclusive; . = no result given.

SMILES	Chronic BCR inh	D3 ag	D3 antag	D1 antagonist	D1 ag	D1 potentiator
C#CC1(O)CC[C@H]2[C@@H]3CCC4=CCCC[C@@H]4[C@H]3CC[C@@]21C (some centres not stated)	.	5.2	.	.	.	.
Cc1ccc(-c2cc(-c3ccccc3)[nH]c(=S)c2C#N)cc1	?	-4.2	-13.0	-12.0	2.1	8.3
O=[N+]([O-])c1ccc(CN2[C@H](COCc3ccccc3)[C@@H](N3CCCC3)CS2(=O)=O)cc1	.	-14.4	-23.0	.	.	.
COc1ccc(C(=O)Nc2cccc([N+](=O)[O-])c2)cc1Br	.	-1.9	-4.9	.	.	.
Cc1oc2cc3oc(=O)c(CC(=O)N4CCCCC4)c(C)c3cc2c1C	.	8.9	.	-0.8	-1.1	3.1
CCCC/C(O)=C1\C(=O)CC(C)(C)CC1=Nc1ccc(OC)cc1	4.6%	0.6	-1.8	15.0	1.2	-1.8
CCN(CC)c1nc2c(c(=O)[nH]c(=O)n2C)n1CCOc1ccccc1	?	6.4	7.0	4.7	6.8	35.0*
O=C(CN(C(=O)CCC(=O)Nc1ccccn1)c1cccc(F)c1)NCc1ccc(F)cc1	-2.9%	31.7*	0.1	25.9	2.9	2.0
CC(=O)c1cccc(-c2ccnc3c2CC(C(=O)Nc2ccc(Cl)cc2)O3)c1 (configuration not stated)	.	-15.4	-60.9*	.	.	.
CCc1ccccc1NC(=O)C1CCN(C(=O)N2CC(C)Oc3ccc(Cl)cc32)CC1 (configuration not stated)	.	4.8	.	0.9	-0.7	-1.6
CC(NS(=O)(=O)c1ccc(Cl)cc1)C(=O)OCC(=O)Nc1ccc(N(C)C)cc1 (configuration not stated)	-2.4%	-2.5	-13.3	-45.3*	0.8	-1.4
Cc1cc(C)c2c(CC(=O)Nc3ccccc3C(F)(F)F)coc2c1	.	2.0	.	10.0	-0.8	-0.6
Cc1cc(/C=N/NC(N)=S)c(C)n1-c1ccc(Br)cc1	?	-13.3	-67.2*	-49.5*	4.6	-16.6
Clc1cccc(CSc2ccc(-c3cccs3)nn2)c1	.	-16.1	.	-2.7	44.8*	-3.4
O=C(O)Cn1c(O)c(C2=c3ccccc3=NC2=O)sc1=O	?	1.3	?	-3.8	4.1	-6.5
Cc1ccc(NC(=S)NCCSc2ccc(Cl)cc2)c(C)c1	?	-1.3	-23.9	-32.9*	21.5	-6.3
CCn1c(SCC(=O)NC2CCCC2)nc2c(c1=O)SCC2	.	-2.8	0.1	.	.	.
C=CCOC(=O)Nc1nc(CCNC(=O)OCc2ccccc2)c(C(=O)O)s1	.	0.5	0.0	.	.	.
COC(=O)[C@@]1(Cc2ccc(F)cc2)[C@H]2c3cc(C(=O)N(C)C)n(Cc4ccccn4)c3C[C@H]2CN1C(=O)c1ccccc1	-6.4%	-27.1	-16.9	-13.2	9.1	-0.6
O=C(CC1NCCc2ccccc21)Nc1ccc(Cl)cc1 (configuration not stated)	?	-13.1	-87.2*	-2.6	2.8	-6.2
O=C(COC(=O)CSc1cc(Cl)ccc1Cl)Nc1ncc(C(F)(F)F)cc1Cl	11.8%	4.9	6.7	-32.4*	6.6	6.7
CCn1cc(C(=O)N2CCN(c3cccc(Cl)c3)CC2)c(=O)c2cc(S(=O)(=O)N3CCC(C)CC3)ccc21	.	-1.7	.	-8.1	0.0	4.5
CN1CCN(CC(O)c2ccccc2)CC1 (configuration not stated)	4.7%	.	.	.	.	.
COc1ccccc1NC(=O)Nc1nc(C(N)CCc2ccccc2)cs1 (configuration not stated)	.	-17.5	-96.0*	.	.	.
CCOC(=O)c1ccc(NC(=O)Nc2ccc(Cl)cn2)cc1	-11.9%	1.3	-3.2	-32.8*	0.4	2.5
SMILES	Chronic BCR inh	D3 ag	D3 antag	D1 antagonist	D1 ag	D1 potentiator
O=[N+]([O-])c1cccc(C=NNc2ccc3ccccc3n2)c1O	.	-13.1	-54.4*	.	.	.
COc1cc(OC)cc(C(=O)N[C@H](C(=O)OCC(=O)c2ccc(F)cc2)C(C)C)c1	-0.5%	-1.7	11.9	-6.5	8.9	-6.0
CCn1nccc1NC(=O)c1csc([C@@H]2O[C@H](CO)[C@H](O)[C@H](O)[C@H]2O)n1	.	37.0*	?	.	.	.
COc1ccc(C2CC(=O)Nc3c2c(=O)[nH]c2nc4ccccc4n32)cc1OC (configuration not stated)	.	1.0	.	-1.4	-0.1	0.1
O=C1CCCC(=O)N1c1ccc(N2CCN(c3ccccc3)CC2)c([N+](=O)[O-])c1	-0.2%	-9.1	-19.0	-45.6*	4.5	-6.7
N#CC1(Nc2cccc(Br)c2)C(=O)Nc2ccccc21 (configuration not stated)	?	-24.8	-17.1	-17.0	53.3*	-0.5
CCOc1cc(S(=O)(=O)NCCc2c(C)[nH]c3ccc(C)cc23)ccc1F	12.4%	8.6	.	4.4	4.3	0.1
CCC(=O)Nc1ccc(N2CCN(C(=O)c3cccs3)CC2)cc1	1.8%	-2.1	-23.3	13.7	2.3	2.8
N#CCC(=O)N1CC2(CC(c3cccc(NC(=O)COc4ccc(Cl)cc4)c3)=NO2)C[C@@H]1C(N)=O (some centres not stated)	-20.8%	0.9	-18.5	-41.4*	1.8	1.0
O=S(=O)(c1ccc(Cl)cc1)c1nnn2c1nc(N1CCCCC1)c1sccc12	.	6.6	.	-7.3	1.9	-2.1
COc1ccccc1CNC(=O)CCC1N=C2c3ccccc3N=C(SCc3ccc(C)cc3)N2C1=O (configuration not stated)	?	1.0	.	3.3	7.9	-4.3
COc1ccc(C(CNC(=O)c2ccc(Cl)c(NC(=O)c3cccs3)c2)N2CCCC2)cc1 (configuration not stated)	10.8%	-30.1	-68.4*	-13.7	7.1	-3.0
Cc1cc(Br)ccc1OCCCCN1CCC(C)CC1	-6.4%	-27.2	-75.7*	-10.1	11.2	-6.2
COc1ccc(C(CCN2CCN(c3ccccc3)CC2)c2c(OC)cc(OC)c3c(-c4ccccc4)cc(=O)oc23)cc1 (configuration not stated)	?	-1.1	-53.2*	-41.6*	3.9	-9.1
Cc1cccc(CNc2ncnc3ccc(-c4ccc5c(ccn5C)c4)cc23)c1	?	.	.	-10.9	0.4	0.2
O=C(Nc1cc2ccc(O)cc2oc1=O)c1ccccc1	?	-8.9	.	-6.7	1.3	-3.6
Cc1ccc(/C=C2/CNC/C(=C/c3ccc(C)cc3)C2=O)cc1	.	-4.7	-50.8*	.	.	.
COc1ccccc1CN1CCC(CNC(=O)c2cnn(-c3ccc(Cl)cc3)c2C2CCN(C(=O)OC(C)(C)C)CC2)CC1	.	-13.3	.	-0.8	31.2*	-5.9
